Reference: PubChem BioAssay AID924 (National Center for Advancing Translational Sciences (NCATS), 2007)
Several values for one entry are separate records, joined by “and”; a condition that tells them apart may be missing. Identical values can stand only once. In all, about 130,000 compounds went through this assay and about 1,200 (0.92%) were called active. A call without a number means that no potency is given here. Inconclusive results (about 3%) are left out. The sample holds actives, similar compounds and a random draw of the others, so the mix is not that of the screen. Calls come from the whole dose curve; as a rule, active = well fitted cell-killing curve with a large enough effect; inconclusive = small, poorly fitted or top-dose-only effect; inactive = no such curve, though single readings can be large or run the other way.

Assay: qHTS Screen for Compounds that Selectively Target Cancer Cells with p53 Mutations: Cytotoxicity of p53ts Cells at the Permissive Temperature; note: nearly all actives have a fitted effect of over 55% in size
Settings: H1299-p53A138V at 32C, ATP luminescence viability, 24 h; series mostly up to 46.1 µM
Source text: NIH Chemical Genomics Center [NCGC] NIH Molecular Libraries Screening Centers Network [MLSCN] MLSCN Grant: 1 X01 MH079844-01 Assay Submitter (PI): Dr. SUN, YI, University of Michigan NCGC Assay Overview: Synthetic Lethal Screen for Compounds to Kill Cancer Cells with p53 Mutation. Tumor suppressor gene p53 serves as a major cellular barrier against tumorigenesis. […] The goal of this screening is to identify small molecule probes that selectively kill cancer cells with mutations in p53. This screening was carried out using two lines of H1299 lung cancer cells. The H1299-p53 A138V line express a temperature sensitive p53 mutant (p53ts) in which the mutant p53 protein (A138V) is in the mutant confirmation when grown at 39C (the nonpermissive temperature) and in the wild type conformation when grown at 32C (the permissive temperature). A H1299-neo line (p53 null) grown at both 39C and 32C were used as counter-screens to filter out false positive associated with temperature shifting. The small molecular compounds that selectively target mutant p53-containing cancer cells were selected as candidate probes for further study. A cytotoxicity assay based on the measurement of ATP contents in cells was used in this screen. Concentration-responses of all the compounds in the library collection were determined in qHTS using the cell lines and temperature conditions as above.
NCGC Assay Protocol Summary: Both the H1299-p53A138V and H1299-neo cell lines were provided by Dr.Yi Sun, a PI at the University Michigan. The cells were maintained and cultured at 37C. The resuspended frozen cells were used to plate the cells in the 1536-well assay plates at a density of 600 cells per well in 5 ul medium. The assay plates with the cells were incubated at 37C for 16 to 30 hours before the experiments. The library compounds in DMSO solution were added to the cells in assay plates and incubated 24 hours at 39C (for mutant p53 conformation) or 32C (for normal p53 conformation as control). An ATP_lite assay kit (PerkinElmer) was used to determine the cell viability. Tomaxifen (100uM) was used as the positive control for cell killing. Data were normalized to the controls for basal activity (DMSO only) and 100% killing (100uM tamoxifen). AC50 values were determined from concentration-response data modeled with the standard Hill equation. P53 assay protocol: 1. Reagent; 5 uL H1299-p53A138V or H1299-neo cell cells/well 2. Time; overnight; 37C incubation 3. Compounds; 23 nL; 5.9 nM to 46 uM 4. Controls; 23 nL; Tamoxifen 100 uM 5. Time; 24 hr; 37C incubation 6. Reagent; 3 uL; ATP_Lite reagent 7. Time; 20 min; Room Temperature 8. Detection; Luminescence; Viewlux plate reader Keywords: p53, synthetic lethal, cancer, cell viability, cytotoxicity, H1299 cell line, luminescence, MLSMR, MLSCN, NIH Roadmap, qHTS, NCGC
Potency is the fitted concentration of half-maximal effect.

SMILES | Potency | activity change, negative = cytotoxicity
CCOc1ccc(C(=O)c2cn(Cc3ccccc3OC)c3ccc(F)cc3c2=O)cc1 | inactive | –
CCC1(C)CC(=O)c2c(ccc3oc(C(=O)Nc4ccc(C(C)=O)cc4)c(C)c23)O1 (configuration not stated) | inactive | –
COc1cccc(NC(=O)CSC2=Nc3ccccc3C3=NC(CC(=O)NC4CCCCC4)C(=O)N23)c1 (configuration not stated) | inactive | –
Cc1ccc(NC(=O)c2cccc(N(C)C)c2)cc1NC(=O)c1ccc(O)cc1 | 12.6 µM (active) | –
COc1ccc(-c2cc3ccc(OCc4nn[nH]n4)cc3oc2=O)cc1 | 10 µM (active) | –
COc1ccc2c(c1)CCc1c(C(=O)Nc3cc(C)ccc3O)noc1-2 | inactive | –
Cn1c(-c2ccco2)nc2cc3ccccc3cc21 | 1.26 µM (active) | –
O=C(NCc1ccc2c(c1)CCN2C(=O)c1ccccc1)Nc1cc(F)ccc1F | inactive | –
O=C(Nc1nnc(S(=O)(=O)N2CCCCCC2)s1)c1cccc(Br)c1 | inactive | –
CCOc1cc(C(=O)Nc2ncccn2)cc(OCC)c1OCC | inactive | –
CCN(C(=O)Cn1c(=O)nc(-c2ccccc2)c2cc(Cl)ccc21)c1cccc(C)c1 | inactive | –
CCOc1ccc(C(=O)Nc2ccncc2)cc1 | inactive | –
COc1ccc(OC)c(-c2noc(N3CCN(c4cc(Cl)ccc4C)CC3)n2)c1 | inactive | –
COc1ccc(-c2nc3sc(CCNS(=O)(=O)c4ccc(F)c(C)c4)c(C)n3n2)cc1 | inactive | –
Cc1ccc2nc(COc3cccc(NC(=O)Nc4ccc(C)c(Cl)c4)c3)cc(=O)n2c1 | inactive | –
COc1ccc(CNC(=O)c2ccc3c(O)c(S(=O)(=O)c4ccccc4)c(=O)[nH]c3c2)cc1 | inactive | –
CCC(CC)c1nn2cc(-c3ccccc3)nc2s1 | 5.01 µM (active) | –
O=C(Cn1c(=O)sc2ccccc21)Nc1nc2c(s1)CCCC2 | inactive | –
O=C(CCc1ccccc1)Nc1cccc(-c2nnc(-c3ccco3)o2)c1 | inactive | –
CCOc1ccc(C(=O)/C=C/c2cn(CC(O)CN3CCCCCC3)c3ccccc23)cc1 (configuration not stated) | inactive | –
CCc1ccc2oc(-c3ccc(C)c(NC(=O)/C=C/c4ccco4)c3)nc2c1 | inactive | –
CCOc1ccc(CNCCSc2nnnn2C)cc1 | inactive | –
CCOc1ccccc1NC(=O)CN1CCCN(Cc2cccc(Cl)c2)S1(=O)=O | inactive | –
CCc1ccc(NC(=O)CN2C(=O)C(c3ccccc3)=NC23CCCCCC3)cc1 | inactive | –
Fc1ccc2nc(N3CCCCC3)sc2c1 | inactive | –
CCOc1ccccc1N(CC)C(=O)c1cc2ccc3cccnc3c2[nH]1 | inactive | –

SMILES | Potency | activity change, negative = cytotoxicity
COC(=O)c1ccccc1NC(=O)Cn1c(=O)cc(C)c2c(C)nn(-c3cccc(Cl)c3C)c21 | inactive | –
COc1ccccc1CN1CCC(CNC(=O)c2cnn(-c3ccccc3Cl)c2C2CCN(C(=O)OC(C)(C)C)CC2)CC1 | inactive | –
COc1ccccc1CNC(=O)c1ccc(NC(=O)N2CC(C)Sc3ccccc32)cc1 (configuration not stated) | inactive | –
CCc1ccc2oc(-c3ccc(NC(=O)c4cc5ccccc5o4)cc3)nc2c1 | inactive | –
CCc1ccc2oc(-c3ccc(N)cc3)nc2c1 | 7.94 µM (active) | –
CCc1ccccc1NC(=O)Cc1ccc(NC(=O)N2CCCCc3ccccc32)cc1 | inactive | –
COc1ccc(C(=O)Nc2nncs2)c(OC)c1 | inactive | –
O=C1N(Cc2ccccc2)c2ccc(Cl)cc2C1(O)c1c[nH]c2ccccc12 (configuration not stated) | inactive | –
COc1ccc(CNC(=O)c2ccc(NC(=O)N3CC4CCCN4c4ccccc43)cc2)cc1 (configuration not stated) | inactive | –
Cc1nc2nc(SCC(=O)NC3CCC(C)CC3)nn2c(C)c1Cc1ccccc1Cl (configuration not stated) | inactive | –
Cc1ccc(-c2cnc(NCc3ccc(C(C)C)cc3)n2C)cc1 | inactive | –
C=CC(=O)c1ccc2ccccc2c1 | 12.6 µM (active) | –
COc1ccc(-c2nnc(SCC(=O)Nc3ccc(C(C)C)cc3)nc2-c2ccc(OC)c(OC)c2)cc1OC | inactive | –
COc1ccc(-n2ncc3c(N4CCCc5ccccc54)ncnc32)cc1 | 10 µM (active) | –
COc1ccc(C(CCN(Cc2ccc(OC)c(OC)c2)C(=O)CCl)c2ccccc2)cc1 (configuration not stated) | 5.01 µM (active) | –
O=C(c1ccc(Cl)cc1)n1nc(-c2cccnc2)nc1NCc1ccc(F)cc1 | inactive | –
Cc1cccc(N2CCN(C(=O)CCn3c(=O)c4cccn4c4cccnc43)CC2C)c1 (configuration not stated) | inactive | –
Cc1nc(-c2ccc(NC(=O)c3cccs3)cc2)cs1 | 1.26 µM (active) | –
COc1ccc(NC(=O)NC(C)c2c(-n3cccc3)sc(C)c2C)cc1OC (configuration not stated) | inactive | –
COc1ccc(C(=O)Nc2onc3c2CCCC3)cc1 | 10 µM (active) | –
COc1cc(OC)c(OC)cc1/C=C/c1nc2cc3ccccc3cc2c(=O)n1-c1ccc(F)c(Cl)c1 | inactive | –
CCOc1ccc(NC(=O)CSc2c3c(nc4ccccc24)CCCC3)cc1 | 22.4 µM (active) | –
NS(=O)(=O)c1ccc(CCNC(=O)CCCCCn2c(=O)[nH]c3ccccc3c2=O)cc1 | inactive | –
O=C(Nc1ncccn1)c1cccs1 | inactive | –
CCN(CC)S(=O)(=O)c1cc(C(=O)Nc2ccccn2)ccc1C | 10 µM (active) | –
CCCCS(=O)(=O)c1oc(-c2cccs2)nc1S(=O)(=O)c1ccccc1 | 17.8 µM (active) | –

SMILES | Potency | activity change, negative = cytotoxicity
CCCCOc1ccc(NC(=O)c2cc3c(n(-c4ccc(Cl)cc4)c2=O)CCCC3=O)cc1 | inactive | –
COc1ccc(CNC(=O)CC2Oc3ccc(C)cc3NC2=O)cc1 (configuration not stated) | inactive | –
COc1ccc(NC(=O)c2c(C)oc3c2CCCC3)cc1 | inactive | –
O=C(Cn1nnc(-c2ccccc2)n1)NCc1ccccc1 | inactive | –
Cc1ccc(NC(=O)CSc2nc3c([nH]c4ccccc43)c(=O)n2-c2ccccc2)c(C)c1 | inactive | –
CCOc1ccc(NC(=O)Nc2cc(C)on2)cc1 | inactive | –
Cc1ccc(-c2nc(S(=O)(=O)c3ccc(C)cc3)c(N3CCCCCC3)o2)cc1 | inactive | –
Cc1cccc(-n2ncc3c(N4CCc5ccccc54)ncnc32)c1 | inactive | –
CN(C)c1ccc(-c2nc(NCCN3CCOCC3)c3ccccc3n2)cc1 | 12.6 µM (active) | –
CCOCCCNC(=O)c1ccc2nc(CCc3ccccc3)oc2c1 | inactive | –
Cc1cc(C)c2c(n1)nn1c(N3CCOCC3)cc(C)nc21 | inactive | –
CCn1c(=O)c2cc(C(=O)NCCc3ccc(Cl)cc3)sc2c2ccccc21 | inactive | –
CCOc1ccc(C(=O)Nc2ccc3nc4c(c(Nc5ccccc5OC)c3c2)CCCC4)cc1 | inactive | –
CCc1ccc2ncc3c(-c4ccc(C)cc4)nn(CC(=O)NCc4ccccc4)c3c2c1 | inactive | –
CC1(C)CC(=O)c2cc(OCC(=O)NCC3CCCO3)ccc2O1 (configuration not stated) | inactive | –
CCN(CCCCOC(=O)c1ccc(OC)c(OC)c1)C(C)Cc1ccc(OC)cc1 (configuration not stated) | inactive | –
O=C(CSc1oc(-c2ccc(F)cc2)nc1S(=O)(=O)c1ccc(Br)cc1)NC1CCCCC1 | inactive | –
Cn1c(=O)c(C(=O)O)nn(-c2ccccc2)c1=O | inactive | –
c1ccc(-c2nc(NCc3ccco3)c3ccccc3n2)cc1 | inactive | –
CCn1cc(C(=O)NCCc2ccccc2)c(=O)c2cc(S(=O)(=O)N3CCCCCC3)ccc21 | inactive | –
Cc1cc(=O)c2cc(C(=O)Nc3cccc(C)c3C)ccc2[nH]1 | inactive | –
CCOc1ccccc1C(=O)NCC(c1ccc(N(C)C)cc1)N1CCCC1 (configuration not stated) | inactive | –
NC(=O)c1ccccc1NC(=O)c1ccccc1F | inactive | –
COC(=O)c1sc(NC(=O)c2csc3c2CCCC3)nc1C | inactive | –
COC(=O)c1sc(NC(=O)c2ccc(OC)cc2OC)nc1C | 0.398 µM (active) | –
CCOc1ccc(-c2nnc(-c3ccco3)o2)cc1 | 10 µM (active) | –

SMILES | Potency | activity change, negative = cytotoxicity
CCC(=O)Oc1cccc(C(=O)Nc2ccc(-c3nnc(-c4ccco4)o3)cc2)c1 | inactive | –
COc1ccc2nc(Nc3nc4cc5c(cc4s3)OCCO5)sc2c1 | inactive | –
CCOC(=O)c1nnn(CC(=O)NC(=O)Nc2ccccc2F)c1C(=O)OCC | inactive | –
OCCCN1c2ccccc2Nc2nnc(-c3ccccc3)cc21 | 12.6 µM (active) | –
CC(C)c1ccc(NC(=O)CN(C)S(=O)(=O)c2ccc3c(c2)c(=O)n(C)c(=O)n3C)cc1 | inactive | –
CCc1ccc(NC(=O)c2cc(S(=O)(=O)N3CCCC(C)C3)cn2C)cc1 (configuration not stated) | inactive | –
CC(C)c1ccc(NC(=O)C2CCN(c3nc(-c4ccc(C(C)C)cc4)no3)CC2)cc1 | inactive | –
Cc1nn2c3cc(N4CCOCC4)ccc3nc2c2ccccc12 | 2 µM (active) | –
COc1ccc(/C=C/NC(=O)Cc2ccc(OC)c(OC)c2)cc1 | – | -5.23% [at 9.22 µM] (inactive) and 5.05% [at 9.22 µM] (inactive)
CCCCn1c(=N)c(S(=O)(=O)c2ccccc2)cc2c(=O)n3cccc(C)c3nc21 | inactive | –
Cn1c(=NC(=O)CSCC(=O)N2CCOCC2)sc2ccccc21 | inactive | –
Cc1ccc(Cl)cc1NC(=O)Cc1ccc(-n2c(C)nc3cccnc32)cc1 | inactive | –
Cn1c(=O)c(C(=O)Nc2ncccn2)c(O)c2ccccc21 | 12.6 µM (active) | –
COc1cccc(N2CC(NC(=O)/C=C\c3ccccc3)CC2=O)c1 (configuration not stated) | inactive | –
COc1ccc(-c2onc(C)c2C)cc1S(=O)(=O)NCC1CCN(Cc2cccc(F)c2)CC1 | inactive | –
O=C(NC1CCCCC1)c1ccc(Cn2c(SCc3ccccc3)nc3cccnc32)cc1 | inactive | –
CCOC(=O)c1cc2c(=O)n3ccccc3nc2n(CC2CCCO2)c1=NC(=O)c1ccccc1Br (configuration not stated) | inactive | –
CCN1CCN(Cc2c(O)ccc3oc(C)c(C(=O)Nc4ccc(C)cc4C)c23)CC1 | inactive | –
Cc1ccc(F)cc1NC(=O)c1cccc(N(C)C)c1 | inactive | –
CCc1ccc(-c2nnn(Cc3nn[nH]n3)n2)cc1 | inactive | –
Cc1nc2ccccc2n1C(=O)N1CCOCC1 | inactive | –
COc1ccc(-n2c(=O)c3c(c4cc(OC)ccc4n3C)n(Cc3cccc(C)c3)c2=O)cc1 | inactive | –
CCC(=O)NC(=Nc1nc2ccccc2s1)NC(=O)CC | 15.8 µM (active) | –
Cc1ccccc1NC(=O)c1ccccc1 | inactive | –
